Screening data (PubChem)
In the library only some 8% were active in any assay of this set; here they are far more common.
TSHR antagonist: Antagonists of the Thyroid Stimulating Hormone Receptor: HTS campaign | Thyrotropin receptor (Homo sapiens), P16473 | TSHR-expressing cells, TSH-stimulated cAMP HTRF, 2 h; stronger effect = lower value | activity change, negative = inhibition, % at 11.5 µM | 330,000 tested, 0.2% active | AID 504810, 2011;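 active = activity change below a set negative limit, meaning inhibition stronger than a set level, cut at about -70% in these data; inconclusive = activity change between two set negative limits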
Target sequence (P16473 whole entry, looked up): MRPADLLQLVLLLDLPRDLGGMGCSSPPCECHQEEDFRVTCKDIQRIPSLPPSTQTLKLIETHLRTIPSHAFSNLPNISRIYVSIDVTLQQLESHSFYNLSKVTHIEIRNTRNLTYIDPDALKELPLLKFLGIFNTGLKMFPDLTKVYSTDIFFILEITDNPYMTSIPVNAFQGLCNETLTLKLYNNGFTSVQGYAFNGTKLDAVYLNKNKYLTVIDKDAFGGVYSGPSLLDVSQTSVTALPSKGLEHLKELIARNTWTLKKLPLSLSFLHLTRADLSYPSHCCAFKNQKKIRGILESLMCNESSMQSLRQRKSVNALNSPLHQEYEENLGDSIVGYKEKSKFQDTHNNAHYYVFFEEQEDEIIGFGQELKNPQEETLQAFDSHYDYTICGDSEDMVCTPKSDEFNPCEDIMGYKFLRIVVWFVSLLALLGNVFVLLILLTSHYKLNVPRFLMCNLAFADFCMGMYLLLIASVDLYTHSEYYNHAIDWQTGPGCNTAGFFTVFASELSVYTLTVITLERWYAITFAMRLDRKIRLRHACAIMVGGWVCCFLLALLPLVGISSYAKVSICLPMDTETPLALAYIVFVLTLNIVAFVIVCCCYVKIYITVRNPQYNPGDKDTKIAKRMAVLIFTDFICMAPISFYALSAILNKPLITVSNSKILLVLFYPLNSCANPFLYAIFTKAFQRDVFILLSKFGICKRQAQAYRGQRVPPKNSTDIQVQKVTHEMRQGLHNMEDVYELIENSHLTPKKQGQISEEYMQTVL
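Inhibition of cAMP made by TSHR-expressing cells under TSH stimulation (4nM final, EC80; 2 h, 37 deg C) is quantified with a one-step lysis HTRF kit, anti-cAMP cryptate versus cAMP-d2.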
RORg inh: qHTS for inhibitors of ROR gamma transcriptional activity | Drosophila S2 Gal4-RORgamma UAS-luciferase reporter, 20 h | AID 2551, 2010 | Potency, µM (titrated, usually from 53.6 µM), inactives show at the top dose activity change, negative = inhibition, hits mostly inhibitors | Nuclear receptor ROR-gamma (Mus musculus), P51450 | 310,000 tested, 5.4% active; also: potency is read from the fitted curve at half-maximal effect; nearly all actives have a fitted effect of over 60% in size
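Schneider cells (Drosophila), stable Gal4 DBD–ROR gamma + UAS-luc; 1 hr cmpd preincubation; Cu2+ induction 700 uM final; 20 hr ambient; luminescence.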
Coupling enz: qHTS Assay for Inhibitors of Fructose-1,6-bisphosphate Aldolase from Giardia Lamblia: Coupling assay counterscreen | coupling enzyme system counterscreen, AmpLite Red fluorescence | activity change, negative = inhibition, % at 58.2 µM, hits read low | 290,000 tested, 0.67% active; in the data active = activity change below about -30%
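Compounds tested against the coupling enzymes alone at 57.5 uM final; readout was AmpLite Red fluorescence (525/598 nm) after 20 min at RT.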
VP16 counter: VP16 counterscreen qHTS for inhibitors of ROR gamma transcriptional activity. Drosophila S2 Gal4-VP16 UAS-luciferase, luminescence, 20 h. Potency, µM (highest dose often 53.6 µM), without a hit: at the highest dose activity, negative = inhibition, hits mostly inhibitors. 310,000 tested, 3.5% active. AID 2546, 2010;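 also: Gal4-VP16 expression switched on by copper sulfate through the metallothionein promoter; potency is read from the fitted curve at half-maximal effect; nearly all actives have a fitted effect of over 50% in size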
ELG1 DNA repair: qHTS screen for small molecules that inhibit ELG1-dependent DNA repair in human embryonic kidney (HEK293T) cells expressing luciferase-tagged ELG1. Potency, µM (series often up to 46.1 µM), inactives show at the highest dose activity change, negative = inhibition, actives largely listed as inhibitors. HEK293T ELG1-luciferase reporter, luminescence, 16 h; DNA damage induced by 5-fluorouridine. 330,000 tested, 2.3% active; also: potency is read from the fitted curve at half-maximal effect; nearly all actives have a fitted effect of over 55% in size
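Quantitative HTS, concentration-response format. 2,000 cells/well co-treated with 5-fluorouridine and compound, 16 hr in 5% CO2 at 37 °C; ONE-Glo luminescence read after 30 min.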
An asterisk follows results filed as active; u = inconclusive; x = no result shown; [ ] = another dose, or the depositor's remark. Unless noted, calls follow the shape of the dose curve; as a rule, active = well fitted curve in the direction sought with a large enough effect; inconclusive = small, poorly fitted or top-dose-only effect, or another doubt; inactive = no such curve, though single readings can be large; an effect the other way counts as inactive or inconclusive. % is scaled to controls: 0 for no effect and ±100 for the full control effect.

SMILES | TSHR antagonist | RORg inh | Coupling enz | VP16 counter | ELG1 DNA repair
S=C(N/N=C/c1ccc(Br)cc1)N1CCCCC1 | -9 | 1.4µM* | -1 | 0.89µM* | u
CC1CC(C)CN(C(=O)CCNC(=O)c2ccccc2Cl)C1 (stereo not given) | 11 | 16µM* | x | u | u
Cc1cccnc1NC(=S)NC(=O)c1oc2ccccc2c1C | 17 | 2µM* | 2 | 6.3µM* | u
FC(F)Oc1ccc(/C=N/n2c(Cc3ccc(Br)cc3)n[nH]c2=S)cc1 | -9 | 8.9µM* | -1 | u | 14%
COc1ccc(CCn2c(S)nc3ccccc3c2=O)cc1 | 23 | 3.2µM* | 1 | u | 25%
O=C(O)c1ccc(S(=O)(=O)N[C@@H](Cc2ccc(O)cc2)C(=O)O)cc1 | 16 | -1% | 0 | -15% | x
Cc1[nH]c(/C=C2/C(=O)Nc3ccc(S(=O)(=O)Cc4c(Cl)cccc4Cl)cc32)c(C)c1C(=O)N1CCCC1CN1CCCC1 (stereo not given) | x | u | 3 | u | x
CC1(C)C(c2cccs2)=[N+]([O-])C2(CCCCC/C2=N\NC(N)=S)N1O (stereo not given) | 25 | 0.63µM* | -11 | 6% | u
O=C(N/N=C/c1cccnc1)c1cccc(Cl)c1 | 1 | 5% | 4 | -14% | 0%
CC[C@H](C)[C@H](NC(=O)[C@H](N)Cc1ccc(O)cc1)C(=O)N[C@@H](CC(N)=O)C(=O)N[C@@H](CC(C)C)C(=O)N[C@H](C(=O)N[C@@H](C(=O)N[C@@H](CCCN=C(N)N)C(=O)N[C@@H](CCC(N)=O)C(=O)N[C@@H](CCCN=C(N)N)C(=O)N[C@H](Cc1ccc(O)cc1)C(N)=O)[C@@H](C)O)[C@@H](C)CC | x | -10% | 0 | -3% | x
CSCCC(NC(=O)c1ccccc1Cl)C(=O)N1CC(C)OC(C)C1 (stereo not given) | 0 | x | x | x | 13%
S=C1NC2=C(CCCC2=C2SCCCS2)C(c2ccccc2)N1 (stereo not given) | -11 | u | 1 | 7.9µM* | 11%
CCCCOC(=O)C(C#N)c1nc2ccccc2nc1N1CCOCC1 (stereo not given) | -8 | -23% | -5 | -14% | 21µM*
O=C1/C(=C/c2ccco2)SC(=S)N1C1CCS(=O)(=O)C1 (stereo not given) | -24 | 23% | -45* | -1% | -14%
N#CCCN(CCC#N)C(=O)C1c2ccccc2Oc2ccccc21 | 0 | 20%[1.91 µM] | 4 | -5% | 1%
CC1CC(CCC(=O)NC(=S)Nc2ccc(Cl)cn2)C(=O)O1 (stereo not given) | -5 | 11µM* | 6 | -27% | 12%
COc1ccc(NC(=O)CCl)cn1 | -6 | 17% | -40* | 0% | -14%
CCOC(=O)c1cnc2c(C)cc(Cl)cc2c1N1CCN(C)CC1 | 3 | -8% | 2 | 2% | -8%
COc1cc2ccccc2cc1C(=O)OCC(=O)N1CCOCC1 | 7 | -5% | 0 | 3% | -6%
O=C1C=C(Nc2ccccc2)C(=O)c2ccccc21 | -8 | u | -19 | u | u
Cc1nn(-c2ccccc2)c(Cl)c1/C=N/NC(=O)c1cccnc1 | -5 | 32% | 5 | 20% | u
CN(C)c1ccc(NC2=C(Cl)C(=O)c3ccccc3C2=O)cc1 | -44 | 16µM* | -43* | u | u
CCC1CCCCN1S(=O)(=O)c1ccc(C(=O)Nc2nnc(-c3ccccc3Cl)o2)cc1 (stereo not given) | -16 | 0.28µM* | 5 | 0.0079µM* | u
O=C(Nc1nc(-c2ccc(S(=O)(=O)N3CCCC3)cc2)cs1)c1cccs1 | u | 17% | 1 | 13% | 8.2µM*
CC1(C)CC(=O)C2=C(C1)NC(Nc1nc3ccccc3o1)=NC21CCCC1 | 20 | -15% | 0 | -8% | u
SMILES | TSHR antagonist | RORg inh | Coupling enz | VP16 counter | ELG1 DNA repair
COc1ccc(Br)cc1S(=O)(=O)Nc1ncn[nH]1 | 1 | -17% | 0 | -9% | 10%
COc1ccc(-n2c(-c3ccc(Cl)cc3)c[n+]3c2CCc2ccccc2-3)cc1 | 0 | u | 3 | 13µM* | 2.3µM*
Cc1nn(Cc2ccc(Cl)cc2Cl)c(C)c1NC(=O)CCl | 11 | u | -1 | u | 15µM*
CC1CN2C(c3ccc(Cl)cc3)=CSC2=N1 (stereo not given) | -10 | 29% | -3 | -2% | 11%
O=C(CCCN1C(=O)/C(=C/c2ccccc2)SC1=S)Nc1ccccc1O | -17 | 4.5µM* | -1 | u | 3%
O=C(N/N=C/c1cccnc1)c1cccc(Br)c1 | -8 | -13% | 0 | -2% | u
CCOC(=O)c1c(N)sc2c1CCC(C)C2 (stereo not given) | 4 | -24% | 0 | -22% | -3%
Cc1cccc(Cn2c(C(=O)OC(C)C)cc3c2ccn3C)c1 | -9 | -23% | -32* | -8% | -2%
Fc1ccc(C[n+]2csc3ccccc32)cc1 | 0 | u | -2 | -17% | 5%
COc1ccc(/C(C)=N/OC/C(O)=C(\C#N)c2nc3ccccc3[nH]2)c(OC)c1 | -3 | 20µM* | 3 | u | 11%
Cc1ccc(S(=O)(=O)Nc2cccc(C(=O)NCCCn3ccnc3)c2)cc1F | -1 | x | x | x | 30%
COc1cccc(NC(=O)CN(C)C(=O)/C=C/c2cn(Cc3ccccc3)nc2-c2cccnc2)c1 | -5 | x | x | x | 15µM*
CCOc1ccc(-n2c(N)c(-c3nc4ccccc4n3C)c3nc4ccccc4nc32)cc1 | 8 | 1µM* | 1 | 1.3µM* | -18%
O=C(NCc1ccccc1)c1nc(S(=O)(=O)Cc2ccccc2)ncc1Cl | -36 | 5µM* | x | 2.8µM* | -23%
Cc1cccc(NC(=O)C2CCCN(C(=O)NC3CCCCC3)C2)c1C (stereo not given) | 28 | 13% | 1 | 0% | u
COc1cccc(C(=O)NC(=S)Nc2ccccc2N2CCCCC2)c1 | -3 | 2.5µM* | 0 | 5µM* | 2%
S=c1[nH]nc(COc2ccccc2)n1/N=C/c1cccnc1 | -13 | -56% | 5 | u | -1%
O=C(Oc1ccccc1)N1CCC2(CC1)CCN(c1cccc(-c3ccccc3)c1)CC2 | x | 17% | 2 | -3% | x
CN(CC(=O)Nc1ccc(Cl)cc1)c1ccc(S(=O)(=O)N2CCCCC2)cc1[N+](=O)[O-] | -2 | u | -4 | u | 18µM*
O=C(CCCO)NNc1c2ccccc2nc2ccccc12 | -27 | u | 0 | u | -3%
O=C(N/N=C/c1cccc2ccccc12)c1cccs1 | 12 | -29% | -4 | 0% | u
COc1ccc(C2CC2C(=O)c2ccccn2)cc1 (stereo not given) | 1 | 21% | 1 | 11% | u
COc1ccc(C(=O)NC(=S)N2CCN(c3ccccc3OC)CC2)cc1 | -9 | 2µM* | 1 | u | u
OCC[C@@H]1C[C@H](O)[C@@H](O)[C@]2(Cc3ccccc3CCO2)O1 | 21 | -27% | 1 | 5% | -13%
CCn1ccc(C(=O)NC2=NCCS2)n1 | -1 | -36% | -1 | -1% | u
O=C(N/N=C/C1CC=CCC1)c1ccccc1O (stereo not given) | -4 | 11µM* | 1 | u | 3%
